HT1080NT lethal – qHTS for induction of synthetic lethality in tumor cells producing 2HG: qHTS for the HT-1080-NT fibrosarcoma cell line | hit rate 1.6% among 360,000 | Potency, µM (highest dose often 46.1 µM), without a hit: at the highest dose activity, negative = less viability, actives largely listed as cytotoxic | AID 686970, 2013 | HT-1080-NT fibrosarcoma viability, CellTiter-Glo ATP luminescence, 48 h;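 also: NT is the 2HG producing partner of a matched IDH1 knockdown line; potency is read from the fitted curve at half-maximal effect; 0% = DMSO-treated cells and -100% = media-only wells without cells; nearly all actives have a fitted effect of over 55% in size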
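Luminescent CellTiter-Glo readout after 48 hours of compound exposure at 37 degrees C defined viability of HT-1080-NT cells. Activity was normalized to DMSO wells and cell-free media wells; concentration-response curves were fitted and assigned curve classes.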
IL-1B inflam inh – qHTS for Inhibitors of Inflammasome Signaling: IL-1-beta AlphaLISA Primary Screen; THP-1 LPS/ATP IL-1B secretion, AlphaLISA, 16 h; stronger effect = lower value; activity change, % at 57.5 µM; hit rate 4.7% among 360,000; in the data active = activity change below about -50%; inconclusive = mostly about -30% to -49%
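THP-1 cells pretreated 1 hr with compounds (up to 57.5 uM final), then stimulated with LPS (250 ng/mL final) plus ATP (1.25 mM final); secreted IL-1B measured by AlphaLISA after 16 hr, decreased signal indicating inhibition.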
TDP1 cell noCPT – qHTS for Inhibitors of human tyrosyl-DNA phosphodiesterase 1 (TDP1): qHTS in cells in absence of CPT. DT40 Tdp1-/- hTDP1 cells, no CPT, ATP luminescence, 48 h. Potency, µM (highest dose often 46.2 µM), for the others: at the top dose activity change, negative = growth inhibition, usual class: inhibitors. hit rate 15% among 420,000; also: potency is read from the fitted curve at half-maximal effect; nearly all actives have a fitted effect of over 55% in size
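Growth kinetics read by CellTiter-Glo luminescence after ≥48 hr at 37 °C. Cells: DT40 Tdp1-/- stably carrying human TDP1, 400 per well, compound exposure in the absence of CPT (DMSO vehicle).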
ELG1 DNA repair – qHTS screen for small molecules that inhibit ELG1-dependent DNA repair in human embryonic kidney (HEK293T) cells expressing luciferase-tagged ELG1 | hit rate 2.3% among 330,000 | Potency, µM (top dose mostly 46.1 µM), inactives show at the highest dose activity change, negative = inhibition, usual class: inhibitors | HEK293T ELG1-luciferase reporter, luminescence, 16 h; DNA damage induced by 5-fluorouridine; also: potency is read from the fitted curve at half-maximal effect; nearly all actives have a fitted effect of over 55% in size
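Reporter activity after DNA damage by 5-fluorouridine is monitored. Compound-treated cells incubate 16 hr at 37 °C, then ONE-Glo is added for 30 min before luminescence reading.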
TDP1 cell CPT – qHTS for Inhibitors of human tyrosyl-DNA phosphodiesterase 1 (TDP1): qHTS in cells in presence of CPT. chicken DT40 Tdp1-/-;hTDP1 cells + 20 nM CPT, ATP luminescence, 48 h. Potency, µM (doses to about 46.2 µM), without a hit: at the top dose activity change, negative = growth inhibition, most hits filed as inhibitors. hit rate 12% among 420,000; also: potency is read from the fitted curve at half-maximal effect; nearly all actives have a fitted effect of over 55% in size
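Cell growth measured by CellTiter-Glo luminescence after a minimum 48 h, 37 C compound exposure with 20 nM CPT in Tdp1-knockout DT40 cells stably expressing hTDP1, seeded 400/well; qHTS titration format.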
HT1080 IDH1KD tx – qHTS for induction of synthetic lethality in tumor cells producing 2HG: qHTS for the HT-1080-IDH1KD cell line. HT-1080 IDH1 knockdown viability, ATP luminescence, 48 h. Potency, µM (doses to about 46.1 µM), inactives show at the top dose activity, negative = toxicity, usual class: cytotoxic. AID 686971, 2013. hit rate 2% among 360,000;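 also: potency is read from the fitted curve at half-maximal effect; 0% = DMSO wells and -100% = cell-free medium wells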
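Using the IDH1-knockdown HT-1080 line run in the same batch and compound series as the NT line, viability after 48 h at 37 °C was determined by CellTiter-Glo luminescence and expressed as % activity.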
Starred values were filed as active, the others as inactive; ? = inconclusive; / = not tested or not shown; ! = not active in a repeat; [ ] = another dose, or the depositor's remark. Shown are actives, neighbours in structure and some others; about 19% of the full set was active somewhere. Unless noted, calls follow the shape of the dose curve; as a rule, active = well fitted curve in the direction sought with a large enough effect; inconclusive = small, poorly fitted or top-dose-only effect, or another doubt; inactive = no such curve, though single readings can be large; an effect the other way counts as inactive or inconclusive. Unless noted, % is scaled to controls: 0 for no effect and ±100 for the full control effect.

SMILES	HT1080NT lethal	IL-1B inflam inh	TDP1 cell noCPT	ELG1 DNA repair	TDP1 cell CPT	HT1080 IDH1KD tx
Nc1ccc(N2CCN(c3cccc(Cl)c3)CC2)cc1	6%	?	15µM*	?	13µM*	1%
COc1ccc([N+](=O)[O-])cc1/C=N/NC(=O)/C(=C\c1cccs1)NC(=O)c1ccccc1	-8%	-18	21µM*	0%	?	1%
CCOc1ccc(S(=O)(=O)N2CCC(C(=O)OC(C)C(=O)NC3CCCCC3C)CC2)cc1 (stereo not given)	10%	7	?	-11%	-23%	7%
CCOC(=O)c1c(Nc2ccccc2)sc(/C=C2\C=Nc3ccccc32)c1O	?	10	?	-11%	21µM*	?
O=[N+]([O-])c1ccccc1S(=O)(=O)N/C(=N/S(=O)(=O)c1ccccc1)c1ccccc1	7%	29	7%	6%	0%	12%
O=C(COC(=O)c1ccc[n+]([O-])c1)Nc1ccccc1OC(F)F	11%	-1	-16%	20%	-22%	13%
Cc1ccsc1/C=N/NC(=O)c1cccs1	-3%	-7	-11%	?	11%	-13%
CC1(C)CC(=O)C2=C(C1)OC1=C(C(=O)CC(C)(C)C1)C2c1ccc(O)cc1O	5.6µM*	-104*	4µM*	?	2µM*	5µM*
CC(C)(C)c1ccc(OCC(=O)N(Cc2ccco2)Cc2ccccc2F)cc1	/	/	21µM*	/	?	/
Cc1cccc(N(C(=O)c2cnc3n(c2=O)CCS3)C2CCCCC2)c1	-7%	6	?	-23%	12µM*	-5%
O=C(COC(=O)c1n[nH]c(=O)c2ccccc12)NCc1ccccc1	-7%	9	9.2µM*	0%	12µM*	-9%
Cn1c(N)c(C(=O)COC(=O)C2(c3ccccc3F)CCCC2)c(=O)n(C)c1=O	-14%	-4	?	-25%	?	-13%
O=C(Cn1c2ccccc2c(=O)c2ccccc21)N/N=C/c1ccc(N2CCCC2)c([N+](=O)[O-])c1	-2%	8	?	4%	18µM*	0%
CCc1noc(C)c1C(=O)Nc1cc(S(=O)(=O)N2CCCCC2)ccc1N(C)C	-7%	-12	?	-2%	?	5%
COc1ccc(OC)c(NC(=O)/C=C/c2ccc(S(=O)(=O)N3CCOCC3)cc2)c1	-3%	-1	?	-23%	26µM*	1%
CC(C)CNC(=O)c1ccc(NC(=O)c2cccs2)cc1	5%	20	-23%	?	-20%	12%
Cc1cccc(OCCCCn2nnc3sc4c(c3c2=O)CCC(C)C4)c1 (stereo not given)	/	/	-24%	/	-3%	/
CC1(C(=O)NS(=O)(=O)c2cccc(C#N)c2)CCN1C(=O)c1ccco1 (stereo not given)	8%	13	1%	/	17%	18%
COC(=O)c1cccc(NC(=O)CN2CCc3ccccc3C2)c1	12%	32	3%	3%	-2%	13%
CCOCCc1nnc(NC(=O)CCS(=O)(=O)c2ccccc2)s1	-27%	-29	9.2µM*	-3%	21µM*	?
O=C(Nc1ccccc1)N(Cc1cccc(Cl)c1)c1ccccn1	/	/	?	/	23µM*	/
COc1ccc(C(=O)Nc2cccc(C(C)=O)c2)c(OC)c1OC	17%	-13	?	?	-29%	1%
CCN(C(=O)CSc1cc(C)c2ccc(OC)cc2n1)C1CCS(=O)(=O)C1 (stereo not given)	-12%	-11	-17%	-17%	2%	-6%
Cc1nn(C)c(C)c1S(=O)(=O)NCCc1ccc(Cl)cc1	10%	14	-10%	7%	18%	13%
Cc1onc(-c2ccccc2)c1C(=O)NC1C(=O)N2C(C(=O)O)C(C)(C)S[C@@H]12 (stereo not given in full)	/	/	-2%	/	9%	/
SMILES	HT1080NT lethal	IL-1B inflam inh	TDP1 cell noCPT	ELG1 DNA repair	TDP1 cell CPT	HT1080 IDH1KD tx
Cc1ccc(S(=O)(=O)Nc2cccc(C(=O)N3CCC(C(N)=O)CC3)c2)cc1	-4%	26	-6%	2%	-13%	1%
COCCNC(=O)c1ccc(-c2nc(CS(=O)(=O)c3ccccc3)c(C)o2)cc1	/	/	-24%	/	-13%	/
COCCn1c(=O)c(C)nc2cnc(Oc3ccc(OC)cc3)nc21	/	/	-22%	/	-29%	/
CCc1cc2c(cc3c(=O)n(CC(=O)NC(C)C)nc(CC)n32)s1	/	/	16µM*	/	?	/
COCCOC(=O)c1c(C)oc2c1cc(NS(=O)(=O)c1ccc(Cl)c(C)c1)c1ccccc12	/	/	23µM*	/	?	/
ClN=C1C=CC=CC1=NCl	-12%	66	?	/	16µM*	1%
CC1=C(C(=O)Nc2ccccc2C)C(c2cccnc2)n2nc(SCc3ccccc3F)nc2N1 (stereo not given)	/	/	-23%	/	-17%	/
COc1ccc(Cn2c(SCC(=O)NCc3ccc(Cl)cc3)nc3ccsc3c2=O)cc1	/	/	-22%	/	?	/
COc1ccc2nc(-c3ccccc3)nc(SC)c2c1	-1%	42	-16%	/	-10%	-5%
COc1ccccc1N1CCN(S(=O)(=O)c2cc(-c3cc(C)no3)ccc2C(C)C)CC1	-8%	-5	?	4%	?	0%
O=C(Cn1c(=O)n(CCc2ccccc2)c(=O)c2cccnc21)Nc1ccc(F)cc1	/	/	?	/	-26%	/
Cc1ccc(NC(=O)COC(=O)C(NS(=O)(=O)c2ccc(Cl)cc2)C(C)O)cc1C (stereo not given)	1%	?	?	-13%	26µM*	1%
C[n+]1c2n(c3ccccc31)N=C(c1ccccc1)CS2	?	?	2.3µM*	5.8µM*!	2.3µM*	?
O=C(c1ccc2c(c1)N(Cc1cccc(Cl)c1)C(=O)c1ccccc1S2(=O)=O)N1CCC(Cc2ccccc2)CC1	/	/	4.1µM*	/	4.1µM*	/
CCOC(=O)c1sc(=S)n(-c2ccccc2)c1NC(C)=O	-12%	1	-29%	-2%	-4%	-21%
C[C@@H]1ON(C)[C@H]2C[C@H]3c4[nH]c5ccccc5c4CCN3C[C@@H]12	0%	24	-10%	/	9%	4%
C[n+]1c2n(c3ccccc31)N=C(c1ccc(-c3ccccc3)cc1)CS2	?	?	0.52µM*	?	0.58µM*	?
Cc1ccc(S(=O)(=O)N2CCSC2c2ccco2)cc1 (stereo not given)	-2%	-11	18µM*	-18%	1%	-5%
Cc1ccc(S(=O)c2ccc(NC(=O)C3CC3)cc2C#N)cc1 (stereo not given)	-11%	15	23µM*	?	18µM*	-22%

Screening data: PubChem BioAssay, National Center for Advancing Translational Sciences (NCATS)
